Assay outcomes from PubChem.
NPC1 promoter act = NPC1 promoter activation; Huh7 NPC1 promoter luciferase reporter, 24 h; Potency, µM (titrated, usually from 9.22 µM), inactives show at the top dose activation, most hits filed as activators; hit rate 2.4% among 320,000; AID 485313; also: % of control where 0% means no effect; nearly all actives have a fitted effect of over 60% in size
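Stable NPC1-promoter luciferase Huh7 line; cpd (DMSO) 24 h, 37 °C, 5% CO2; Amplite luciferase reagent 10 min RT; luminescence readout. qHTS format.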
FLuc counter = inhibits or activates purified firefly luciferase, miR-21 counter-screen; P08659; purified FLuc, Km substrates, luminescence inhibition; Potency, µM (series often up to 57.5 µM), for inactives: at the highest dose activity change, negative = inhibition, actives largely listed as inhibitors; hit rate 6.9% among 360,000;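 also: plate controls were vehicle for no effect and reference inhibitor for full effect; nearly all actives have a fitted effect of over 55% in size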
Target sequence (P08659 whole entry, looked up): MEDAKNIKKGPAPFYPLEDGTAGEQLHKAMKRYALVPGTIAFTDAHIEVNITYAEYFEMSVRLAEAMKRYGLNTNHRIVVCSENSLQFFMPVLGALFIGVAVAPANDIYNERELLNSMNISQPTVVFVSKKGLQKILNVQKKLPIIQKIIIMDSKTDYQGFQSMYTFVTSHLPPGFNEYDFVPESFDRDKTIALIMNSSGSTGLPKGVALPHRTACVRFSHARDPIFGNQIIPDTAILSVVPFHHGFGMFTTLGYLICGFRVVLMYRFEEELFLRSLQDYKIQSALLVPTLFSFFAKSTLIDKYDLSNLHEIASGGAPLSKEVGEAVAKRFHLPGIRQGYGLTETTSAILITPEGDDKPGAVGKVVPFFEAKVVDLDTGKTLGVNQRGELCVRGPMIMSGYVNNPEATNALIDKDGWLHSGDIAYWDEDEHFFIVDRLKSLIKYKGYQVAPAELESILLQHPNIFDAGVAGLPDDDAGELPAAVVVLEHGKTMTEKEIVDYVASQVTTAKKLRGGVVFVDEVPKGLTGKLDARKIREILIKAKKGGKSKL
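Biochemical qHTS of compounds, final roughly 60 µM downward over six points, against 10 nM purified firefly luciferase using Km concentrations of substrates (10 uM D-luciferin, 10 uM ATP) in Tris acetate pH 7.5 buffer; luminescence output.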
ELG1 genotox = genotoxicity induction in ELG1-luciferase HEK293T cells; hit rate 1.3% among 330,000; Potency, µM (series often up to 46 µM), for inactives: at the highest dose activity change, positive = activation, hits mostly activators; HEK293T ELG1-luciferase reporter, luminescence, 16 h; also: % of control where 0% means no effect; nearly all actives have a fitted effect of over 60% in size
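Genotoxicity was scored as increased ELG1-luciferase reporter signal, measured by ONE-Glo luminescence (30 min, room temperature). Compound or vehicle exposure of the HEK293T reporter cells lasted 16 hr at 37°C.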
Rab9 promoter act = activates the Rab9 promoter; Huh7 Rab9 promoter-luciferase reporter, luminescence, 24 h; hit rate 2.8% among 320,000; Potency, µM (series often up to 9.22 µM), for inactives: at the highest dose activation, negative = inhibition, usual class: activators; AID 485297; also: % of control where 0% means no effect; nearly all actives have a fitted effect of over 60% in size
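Promoter activation is measured as luciferase luminescence in Huh7 cells stably transfected with a Rab9 promoter–luciferase construct, following 24 h compound exposure at 37 °C and 10 min reagent incubation at ambient temperature.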
SMN2 splice enh = increases expression of the SMN2 splice variant | HEK293 SMN2-luciferase splicing reporter, luminescence, 30-36 h | Potency, µM (titrated, usually from 46.1 µM), without a hit: at the top dose activity change, positive = activation, most hits filed as activators | hit rate 2.8% among 210,000; also: % of control where 0% means no effect; nearly all actives have a fitted effect of over 55% in size
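qHTS luciferase splicing reporter: luminescence rises when SMN2 exon 7 is included in transfected HEK293 cells. Compound exposure lasted 30-36 h at 37C, with 4.5 mM final sodium butyrate as control, followed by a ONE-Glo read.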
Numbers without * were called inactive; [ ] = remark or other dose. Hits are enriched below; roughly 7.4% of the tested compounds scored in any of these assays. Calls follow the shape of the dose curve; as a rule, active = well fitted curve in the direction sought with a large enough effect; inconclusive = small, poorly fitted or top-dose-only effect, or another doubt; inactive = no such curve, though single readings can be large; an effect the other way counts as inactive or inconclusive. Potency is read from the fitted curve at half-maximal effect.

O=C(Nc1ccc(NC(=O)c2cccs2)cc1)c1ccccc1 was read as NPC1 promoter act inconclusive, FLuc counter -10%, ELG1 genotox inconclusive and Rab9 promoter act 4µM*.
Screening Cc1cccc(/C=N/Nc2nncc3ccccc23)c1 returned NPC1 promoter act 0.56µM*, FLuc counter 0.85µM*, ELG1 genotox 0.46µM*, Rab9 promoter act 0.32µM* and SMN2 splice enh 2.5µM*.
For CCc1cc2cc(C(=O)N3CCN(c4ccccc4)CC3)sc2s1 the results were NPC1 promoter act -1%, FLuc counter 7%, ELG1 genotox -1%, Rab9 promoter act 1% and SMN2 splice enh 7%.
Screening COc1ccccc1-c1ccc(NC2CCCCC2)nn1 returned NPC1 promoter act inconclusive, FLuc counter 7.6µM*, ELG1 genotox inconclusive, Rab9 promoter act inconclusive and SMN2 splice enh 10µM*.
For COc1cccc(NC(=O)Nc2ccccc2SC)c1 the results were NPC1 promoter act 17%, FLuc counter 17µM*, ELG1 genotox 15%, Rab9 promoter act 15% and SMN2 splice enh 22%.
`O=C(Nc1ccc2c(c1)OCO2)Nc1ccc(F)cc1F` gave NPC1 promoter act 1.4µM*, FLuc counter 6µM*, ELG1 genotox inconclusive and Rab9 promoter act 1.4µM*.
For Cc1ccn2c(CN3CCOCC3)c(-c3ccccc3)nc2c1 the results were NPC1 promoter act 19%, FLuc counter inconclusive, ELG1 genotox 20%, Rab9 promoter act inconclusive and SMN2 splice enh 20µM*.
Screening CCc1ccc(NC(=O)CC2C(=O)N(c3cccc(OC)c3)C(=O)N2Cc2ccco2)cc1 (stereo not drawn) returned FLuc counter -10%.
Screening CC(=O)OC1CC(O)C(C)(C)C2CC(OC(C)=O)[C@]3(C)C(CC[C@@]4(C)C(c5ccoc5)OC(=O)C5OC534)[C@]12C (stereo partly drawn) returned SMN2 splice enh -4%.
Screening Cc1ccccc1OCC(=O)O/N=C(\N)Cc1cccs1 returned NPC1 promoter act 13%, FLuc counter 12µM*, ELG1 genotox -2%, Rab9 promoter act 1% and SMN2 splice enh -24%.
CCS(=O)(=O)N1CCN(c2nc(-c3ccccc3)cs2)CC1 was read as NPC1 promoter act 21%, FLuc counter 19µM*, ELG1 genotox inconclusive, Rab9 promoter act 20% and SMN2 splice enh 20%.
For COc1ccc(-n2nc(C(=O)NCC(=O)N3CCN(C)CC3)c3ccccc3c2=O)cc1 the results were NPC1 promoter act -3%, FLuc counter 15µM*, ELG1 genotox 4% and Rab9 promoter act 0%.
c1ccc(-n2ncc3c(NCC4CCCO4)ncnc32)cc1 (stereo not drawn) was read as NPC1 promoter act 2µM*, FLuc counter 17µM*, ELG1 genotox 2%, Rab9 promoter act 3.5µM* and SMN2 splice enh -1%.
Screening O=C(Nc1ccccc1)C(=O)c1c[nH]c2ccccc12 returned NPC1 promoter act 3.5µM*, FLuc counter 1.7µM*, ELG1 genotox 0.92µM* and Rab9 promoter act 1.8µM*.
Screening Cc1ccc2nc(NC(=O)c3cccs3)sc2c1 returned NPC1 promoter act 0.5µM*, FLuc counter 0.48µM*, ELG1 genotox 0.26µM*, Rab9 promoter act inconclusive and SMN2 splice enh 2.5µM*.
For O=C(c1ccc(Br)cc1)c1cc2ccc(O)cc2oc1=O the results were NPC1 promoter act 6%, FLuc counter inconclusive, ELG1 genotox 2% and Rab9 promoter act 2%.
For COC(=O)c1ccc(C(=O)NC2CCCc3c2cnn3-c2cc(F)cc(F)c2)nc1 (stereo not drawn) the results were NPC1 promoter act -23%, FLuc counter -12%, ELG1 genotox -8% and Rab9 promoter act -12%.
O=C(OCC(=O)c1ccc(Cl)s1)c1cnccn1 was read as NPC1 promoter act -5%, FLuc counter 19µM*, ELG1 genotox 2% and Rab9 promoter act 8%.
For COc1ccc2cc(CCC(C)=O)ccc2c1 the results were NPC1 promoter act inconclusive, FLuc counter inconclusive, Rab9 promoter act inconclusive and SMN2 splice enh 13µM*.
For CCN(CCCNC(=O)c1nn(-c2ccc(OC)cc2)c(=O)c2c1c1ccccc1n2C)c1cccc(C)c1 the results were FLuc counter 4% and SMN2 splice enh -11%.
Screening Cc1[nH]c2ccccc2c1/C=N/NC(=O)c1ccccc1 returned NPC1 promoter act 0%, FLuc counter inconclusive, ELG1 genotox 4% and Rab9 promoter act -1%.
`O=c1cc(-c2ccccc2)[nH]c2nc3ccccc3n12` gave NPC1 promoter act 3.5µM*, FLuc counter 0.95µM*, ELG1 genotox 2.3µM*, Rab9 promoter act 2µM* and SMN2 splice enh 4µM*.
Screening O=C1CC(c2nc3ccccc3[nH]2)CN1c1ccccc1 (stereo not drawn) returned NPC1 promoter act 3%, FLuc counter 0%, ELG1 genotox -5%, Rab9 promoter act 2% and SMN2 splice enh -4%.
`COC(=O)C1=C(CN2CCN(C)CC2)NC(=O)NC1c1cc(C)ccc1C` (stereo not drawn) gave NPC1 promoter act -2%, FLuc counter 0%, ELG1 genotox -1%, Rab9 promoter act -10% and SMN2 splice enh 14%.
`COC(=O)c1cccc(CN2C(=O)SC(Nc3ccccc3C)C2=O)c1` (stereo not drawn) gave FLuc counter -1% and SMN2 splice enh 7%.
For O=C(CCNC(=O)c1ccc(Br)cc1)Nc1nccs1 the results were NPC1 promoter act 1%, FLuc counter -16%, ELG1 genotox 1%, Rab9 promoter act 12% and SMN2 splice enh -5%.
`C/C=C/c1ccc(OCCn2nnc3ccccc32)c(OC)c1` gave NPC1 promoter act 26%, FLuc counter 17µM*, ELG1 genotox inconclusive and Rab9 promoter act inconclusive.
`Cc1c2ccccc2c(C)c2c1ccc1ccccc12` gave NPC1 promoter act 22%, FLuc counter 13µM*, ELG1 genotox 18µM*, Rab9 promoter act inconclusive and SMN2 splice enh 3%.
Screening COc1cccc(C(=O)OCC(=O)NCCc2ccccc2)c1OC returned NPC1 promoter act -3%, FLuc counter -4%, ELG1 genotox 0%, Rab9 promoter act -4% and SMN2 splice enh 2%.
Screening Cc1cccc(C)c1NC(=O)CNC(=O)Cc1ccccc1[N+](=O)[O-] returned NPC1 promoter act 2%, FLuc counter 4%, ELG1 genotox -2% and Rab9 promoter act 0%.
